# Out of some 1,300 compounds screened, about 380 (29%) were called active. Not shown: some 37% with an inconclusive outcome. The list shows a part of the results. A number with no mark means an inactive call. Calls come from the whole dose curve; as a rule, active = well fitted inhibition curve with a large enough effect; inconclusive = small, poorly fitted or top-dose-only effect; inactive = flat fitted curve, though single readings scatter.
# Target: Thyrotropin receptor (Homo sapiens) (UniProt P16473)
# Assay: qHTS for antagonists of the Thyroid Stimulation Hormone Receptor: Hit Validation in Primary Screen; note: nearly all actives have a fitted effect of over 80% in size;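 for activity change, negative = inhibition: cAMP by competitive HTRF where cellular cAMP lowers the 665 nm FRET signal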
# Conditions: TSHR-expressing cells, cAMP antagonist mode; series mostly up to 58 µM; activity change, negative = inhibition: at the top concentration
# Method in brief: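 TSHR-expressing cells were pretreated with compound, then stimulated with TSH at EC80 (4nM final) for 2 hours at 37 deg C. Cellular cAMP measured by competitive HTRF (anti-cAMP cryptate, cAMP-d2) after 30 min at room temperature.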
# % is set by controls: 0 for no effect and ±100 for the full control effect; potency is the fitted concentration of half-maximal effect.
# Chain of Thyrotropin receptor (Homo sapiens) (P16473 whole entry, looked up): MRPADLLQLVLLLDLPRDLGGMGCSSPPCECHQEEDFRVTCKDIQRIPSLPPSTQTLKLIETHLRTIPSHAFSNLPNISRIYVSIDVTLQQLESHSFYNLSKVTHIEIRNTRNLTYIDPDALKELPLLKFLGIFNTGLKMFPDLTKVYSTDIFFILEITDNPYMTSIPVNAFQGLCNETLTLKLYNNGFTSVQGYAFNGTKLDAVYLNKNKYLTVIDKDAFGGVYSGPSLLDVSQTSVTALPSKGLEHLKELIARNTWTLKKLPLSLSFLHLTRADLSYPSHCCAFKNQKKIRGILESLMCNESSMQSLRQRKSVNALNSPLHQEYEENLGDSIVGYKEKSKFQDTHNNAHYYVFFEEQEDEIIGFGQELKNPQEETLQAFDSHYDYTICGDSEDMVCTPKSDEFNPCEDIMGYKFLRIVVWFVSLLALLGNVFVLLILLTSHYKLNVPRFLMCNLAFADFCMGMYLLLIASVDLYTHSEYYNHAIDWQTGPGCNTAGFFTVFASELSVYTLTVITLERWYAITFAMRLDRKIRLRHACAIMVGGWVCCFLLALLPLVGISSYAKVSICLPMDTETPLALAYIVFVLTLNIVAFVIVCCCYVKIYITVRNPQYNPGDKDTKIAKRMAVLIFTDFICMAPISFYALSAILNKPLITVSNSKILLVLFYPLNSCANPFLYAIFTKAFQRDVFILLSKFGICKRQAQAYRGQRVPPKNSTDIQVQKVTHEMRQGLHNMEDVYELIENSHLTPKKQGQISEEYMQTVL
Compound,Potency,"activity change, negative = inhibition [%]"
CC(C)Nc1ncnc2c1nnn2Cc1ccccc1,,-6.31
O=C(Nc1ccc2nc3n(c(=O)c2c1)CCCCC3)C(=O)N1CCN(c2ccccc2F)CC1,,-13.9
CS(=O)(=O)Cc1ccc(C(=O)Nc2cccc(-c3nc4ccccc4[nH]3)c2)cc1,,-7.95
COc1ccc(C(NC(=O)c2c(F)c(F)c(F)c(F)c2F)c2ccccc2)cc1 (configuration not stated),26.9 µM (active),
O=[N+]([O-])c1cc(Br)c(O)c(/C=N/Nc2nnnn2-c2cccc3ccccc23)c1,7.57 µM (active),
CCOC(=O)Cc1csc(NC(=O)COc2ccc(N(C)S(=O)(=O)c3cccs3)cc2)n1,23.9 µM (active),
COc1ccc(-c2nc(CS(=O)CC(=O)NCc3ccccc3)c(C)o2)cc1OC (configuration not stated),,-10.3
Cc1cc(/C=C2\Sc3ccccc3N2C)cc(C)[n+]1CC1CCCO1 (configuration not stated),30.1 µM (active),
O=[N+]([O-])c1ccc(N=Nc2c(Cl)cc(O)cc2Cl)cc1,1.51 µM (active),
C=CCSc1nsc(NC(=O)Nc2ccc(F)cc2)n1,7.57 µM (active),
CCCn1nnc(NC(=O)C(C)Oc2ccc(Cl)cc2Cl)n1 (configuration not stated),,1.58
O=C(NNC(=O)c1n[nH]c(=O)c2ccccc12)c1ccc(Br)cc1,,-7.52
O=S(=O)(C/C(=C/CO)S(=O)(=O)c1ccccc1)c1ccccc1,,-9.77
N#C/C(=C\c1ccc(O)c([N+](=O)[O-])c1)c1nc2ccccc2s1,6.75 µM (active),
Cc1ccc(OC(F)F)c(NC(=O)Nc2cccc(C(F)(F)F)c2)c1,26.9 µM (active),
Nc1nnc(COc2ccc(Br)cc2Br)s1,,-5.73
COc1cc(C(=O)NCCNC(=O)c2cnccn2)cc(OC)c1OC,,-3.03
CC1CC(C)CN(CCCNC(=O)CN2C(=O)COc3ccc(S(=O)(=O)N4CCOCC4)cc32)C1 (configuration not stated),,-3.14
N#C/C(=N\Nc1ccc(Cl)c(Cl)c1)C(=O)C1CC1,6.01 µM (active),
Cn1c2c(c(=O)n(C)c1=O)C(C(F)(F)F)(C(F)(F)F)N=C(c1ccc(Cl)cc1)N2,19 µM (active),
Cc1cccc(-c2noc(CN(C)C(=O)c3ccco3)n2)c1,,-14.8
CC(C)(CNC(=O)C1c2ccccc2-c2ccccc21)N1CCOCC1,,2.56
NS(=O)(=O)c1ccc(CNC(=O)CCS(=O)(=O)Cc2ccccc2)cc1,,-1.15
O=[N+]([O-])c1c(NCCO)cc(Sc2nc3ccccc3s2)c2nonc12,23.9 µM (active),

Compound,Potency,"activity change, negative = inhibition [%]"
Oc1c(Cl)cc(Cl)c(Cl)c1Cc1c(O)c(Cl)cc(Cl)c1Cl,2.13 µM (active),
Cc1ccc(OCc2nnc(NC(=O)c3cccnc3)s2)cc1,,-0.605
Cc1nnc(SCC(=O)Nc2nonc2C)s1,,-3.05
Cc1cc2c(NCCc3ccccc3)ncnc2s1,23.9 µM (active),
CCSc1ncc(Cl)c(C(=O)Nc2ccccc2OC)n1,,-2.3
COc1ccc(NC(=O)/C(Cl)=C(/Cl)S(=O)Cc2ccccc2Cl)cn1 (configuration not stated),21.3 µM (active),
COc1ccc(NC(=S)N(CCCN2CCOCC2)C(C)c2cc3cccc(OC)c3o2)cc1 (configuration not stated),,0.0576
COc1ccc(NC(=O)CCNS(=O)(=O)c2ccc3c(c2)CC(C)N3C(C)=O)cc1 (configuration not stated),,-2.68
CC(=O)c1ccc(NC(=O)C(C)N(C)CC(=O)Nc2ccc(N3CCOCC3)cc2)cc1 (configuration not stated),,-4.26
COc1cc2c(cc1OC)CN(C(=S)NC(=O)c1ccccc1)CC2,,1.18
Cc1ccc(NC(=O)c2cccc(OCc3c(C)noc3C)c2)cc1S(=O)(=O)Nc1ccccc1Cl,,-8.07
Cc1ccc(CNS(=O)(=O)c2ccc(CN3C(=O)c4cccnc4C3=O)s2)o1,,-5.65
Clc1ccccc1CN(Cc1ccccc1)c1ncnc2nc[nH]c12,26.9 µM (active),
COCCNc1cnn(-c2ccccc2)c(=O)c1Cl,,-16.4
COCC(=O)N1CCC(n2nccc2NC(=O)c2ccccc2OC)CC1,,-3.8
O=C(NC1CCCCC1)c1cc(-c2ccccc2O)on1,,-8.18
Cc1nn(S(=O)(=O)c2ccc(F)cc2)c(C)c1S(=O)(=O)N1CCOCC1,,-8.56
Cc1cc(C#N)c(SCC(N)=O)nc1-c1ccc(F)cc1,,-6.37
Nc1nc2nc(-c3ccccc3)cc(C(F)(F)F)c2s1,,-6.22
COc1ccc(-c2ccc(SCc3ccccn3)nn2)cc1OC,,0.461
Cc1c(Cl)sn(-c2ccc(Cl)cc2)c1=O,26.9 µM (active),
COc1ccc(CCNC(=O)c2cccc3c2C(=O)N(C2CCCCC2)C3)cc1OC,,-8.96
CC(=O)Oc1c(C)cc(Cl)cc1C(=O)Nc1ccc([N+](=O)[O-])cc1Cl,0.478 µM (active),
